We go through 11 compounds from PMC6792352, “Limited Chemical Structural Diversity Found to Modulate Thyroid Hormone Receptor in the Tox21 Chemical Library” (Environmental Health Perspectives, 2019).

Molecules are shown by their SMILES. Counter-ions that a name gives are not always drawn.

The assay concerns thyroid hormone receptor (endogenous TRα and TRβ). On the set-up: species or system GH3-TRE-Luc (rat pituitary); GH3-TRE-Luc luciferase reporter, antagonist mode against 1 nM T3, loss of signal, qHTS. The note with it: read-out: Average AC50 (uM) GH3-TRE-Antag, antagonist mode, 1 nM T3, no GH3 cytotoxicity hit.
A word on the AC50: it is the midpoint of the concentration-response curve, whichever way the signal moves. As for `CCOc1cc([N+](=O)[O-])c(OCC)cc1N1CCOCC1` [4-(2,5-Diethoxy-4-nitrophenyl)morpholine], the AC50 worked out at 28.4 µM.

As for `CC(C)=CC1C(C(=O)OC(C#N)c2cccc(Oc3ccccc3)c2)C1(C)C` (centres unmarked) [Cyphenothrin], the AC50 was found to be 79.9 µM.

Consider `C[C@]12CCC(=O)C=C1[C@@H]1C[C@@H]1[C@H]1[C@@H]3[C@@H]4C[C@@H]4[C@@]4(CCC(=O)O4)[C@@]3(C)CC[C@@H]12` [Drospirenone], for which the AC50 is 21.9 µM.

Consider `CCOC(=O)C(C)OC(=O)c1cc(Oc2ccc(C(F)(F)F)cc2Cl)ccc1[N+](=O)[O-]` (centres unmarked) [Lactofen], for which the AC50 came to 81.8 µM.

On to `CCCOc1ccc(S(=O)(=O)N2CCN(CC)CC2)cc1-c1nc2c(CC)n(Cc3ccccn3)nc2c(=O)[nH]1` [UK-343664], for which the AC50 was determined as 76.4 µM.

Turning to `O=C(O)C(F)(F)C(F)(F)C(F)(F)C(F)(F)C(F)(F)C(F)(F)C(F)(F)C(F)(F)F` [Perfluorononanoic acid], the AC50 came to 71.7 µM.

As to `CCN(C(=O)c1cc(C)cc(OC[C@H](C)Nc2ccncc2)c1)C(C)C` [GW473178E methyl benzene sulphonic acid], the AC50 is 51.7 µM.

Take `OCc1c2ccccc2cc2ccccc12` [9-Anthracenemethanol]: the AC50 turned out to be 64.3 µM.

For the compound `O=C(C[C@H]1NCCC[C@@H]1O)Cn1cnc2cc(Br)c(Cl)cc2c1=O` (racemic) [Halofuginone hydrochloride], the AC50 worked out at 46.9 µM.

As for `O=S(=O)(c1cccc2cnccc12)N1CCCNCC1` [Fasudil hydrochloride], the AC50 was 30.1 µM.

For `CC(CN1CC(=O)NC(=O)C1)N1CC(=O)NC(=O)C1` (centres unmarked) [ICRF-159], the AC50 was 33.9 µM.
